Laboratory results taken from PubChem BioAssay (EPA / NIEHS).
Results filed as inconclusive are left out. Calls of active or inactive are those of the source. Rule for the calls: active = hit-call score of the fitted dose curve at least 0.9, where 1 is the maximum; inconclusive = response in the unintended direction; inactive = score below 0.9.

What follows are molecules tested against human Thromboxane A2 Receptor (TXA2), TBXA2R (gene 6915) (UniProt P21731) (assay: NVS_GPCR_hTXA2: NovaScreen (NVS) G Protein-Coupled Receptor Assay for human Thromboxane A2 Receptor (TXA2) (AID 2283282);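 note: actives reduce bound radioligand signal relative to DMSO baseline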).
Method in brief: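 Cell-free radioligand binding with human platelet-derived receptor; 1 h after dosing, filter-based scintillation counting, loss of signal vs DMSO. Primary screen in duplicate at 25 uM.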

Chain of human Thromboxane A2 Receptor (TXA2), TBXA2R (gene 6915) (P21731 whole entry, looked up): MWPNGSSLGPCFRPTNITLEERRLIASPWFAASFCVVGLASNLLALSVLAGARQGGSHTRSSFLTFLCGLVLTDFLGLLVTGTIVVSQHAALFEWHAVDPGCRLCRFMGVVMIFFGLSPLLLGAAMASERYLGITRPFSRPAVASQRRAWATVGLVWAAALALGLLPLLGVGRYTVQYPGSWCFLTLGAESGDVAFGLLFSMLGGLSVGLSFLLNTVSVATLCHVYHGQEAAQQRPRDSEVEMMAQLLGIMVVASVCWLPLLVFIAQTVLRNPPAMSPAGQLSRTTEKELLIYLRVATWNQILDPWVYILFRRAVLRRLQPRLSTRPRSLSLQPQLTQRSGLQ

Row | Structure (SMILES) | outcome | AC50
1 | CC(=O)c1ccccc1N | inactive | –
2 | CCN(CC)c1ccc(C=O)cc1 | – | 4.65 µM (active)
3 | CCN(CC)c1ccc2c(c1)Oc1cc(N(CC)CC)ccc1C21OC(=O)c2ccccc21 | inactive | –
4 | O=C1c2c(O)ccc(Nc3ccc(CCO)cc3)c2C(=O)c2c([N+](=O)[O-])ccc(O)c21 | inactive | –

These molecules were tested against human Opioid Receptor Mu (Opiate Mu), OPRM1 (gene 4988) (UniProt P35372) (assay: NVS_GPCR_hOpiate_mu: NovaScreen (NVS) G Protein-Coupled Receptor Assay for human Opioid Receptor Mu (Opiate Mu) (AID 2283290);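 note: hits lower bound tracer signal versus DMSO meaning displacement of the ligand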).
Method in brief: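 Cell-free radioligand binding to membranes from CHO cells expressing the receptor; bound tracer measured by filter-based scintillation counting 2.5 hours after dosing. Loss of signal versus DMSO baseline reflects displacement; primary screen at 25 uM in duplicate, actives followed up in concentration series.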

Chain of human Opioid Receptor Mu (Opiate Mu), OPRM1 (gene 4988) (P35372 whole entry, looked up): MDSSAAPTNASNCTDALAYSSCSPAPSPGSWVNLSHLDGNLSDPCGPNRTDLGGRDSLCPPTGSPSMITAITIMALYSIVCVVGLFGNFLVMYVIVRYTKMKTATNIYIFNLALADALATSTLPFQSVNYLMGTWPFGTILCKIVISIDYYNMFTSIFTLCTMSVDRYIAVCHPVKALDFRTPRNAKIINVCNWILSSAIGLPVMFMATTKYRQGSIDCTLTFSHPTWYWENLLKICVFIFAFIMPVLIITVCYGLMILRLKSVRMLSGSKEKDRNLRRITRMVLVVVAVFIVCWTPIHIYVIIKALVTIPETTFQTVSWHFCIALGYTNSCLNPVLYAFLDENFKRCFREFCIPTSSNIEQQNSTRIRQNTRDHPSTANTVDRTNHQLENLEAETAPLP

Row | Structure (SMILES) | outcome | AC50
5 | CCN(CC)c1ccc(C=O)cc1 | inactive | –
6 | Cc1cccc(C)n1 | inactive | –
7 | C#CC(O)CCC (centres undefined) | – | 5.3 µM (active)

Each molecule was assayed against Sodium channel protein type 1 subunit alpha (Rattus norvegicus) (UniProt P04774) (assay: NVS_IC_rNaCh_site2: NovaScreen (NVS) Ion Channel Assay for rat Sodium Channel, Site 2 (NaCh) (AID 2283322);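 note: hit means loss of radioligand binding signal relative to DMSO so AC50 marks displacement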).
Method in brief: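 Initial duplicate single-point testing at 25 uM, followed by concentration-response runs for actives. Binding of radioligand to rat forebrain membranes quantified after 1 h via filter-based radiodetection.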

Row | Structure (SMILES) | outcome | AC50
8 | CC(C)(C)c1cc(CCC(=O)NCCCCCCNC(=O)CCc2cc(C(C)(C)C)c(O)c(C(C)(C)C)c2)cc(C(C)(C)C)c1O | inactive | –
9 | CC(=O)c1ccccc1N | – | 1.65 µM (active)
10 | Brc1ccccn1 | inactive | –
11 | CCN(CC)c1ccc2c(c1)Oc1cc(N(CC)CC)ccc1C21OC(=O)c2ccccc21 | inactive | –
12 | CCCC(=O)OCC(COC(=O)CCC)OC(=O)CCC | inactive | –
13 | O=C=NCc1cccc(CN=C=O)c1 | inactive | –
14 | COc1ccccc1C=O | inactive | –

These molecules were tested against human Peripheral-type Benzodiazepine Receptor (PBR), TSPO (gene 706) (UniProt P30536) (assay: NVS_MP_hPBR: NovaScreen (NVS) Membrane Protein Assay for human Peripheral-type Benzodiazepine Receptor (PBR) (AID 2283331);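 note: hits reduce radioligand binding relative to DMSO baseline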).
Method in brief: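 Using human colon-derived membranes, this one-endpoint binding test reads radioligand loss by scintillation after 1 h. Screening started at 25 uM in duplicate, with positive and negative controls on every plate, and actives moved to dose series.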

Chain of human Peripheral-type Benzodiazepine Receptor (PBR), TSPO (gene 706) (P30536 whole entry, looked up): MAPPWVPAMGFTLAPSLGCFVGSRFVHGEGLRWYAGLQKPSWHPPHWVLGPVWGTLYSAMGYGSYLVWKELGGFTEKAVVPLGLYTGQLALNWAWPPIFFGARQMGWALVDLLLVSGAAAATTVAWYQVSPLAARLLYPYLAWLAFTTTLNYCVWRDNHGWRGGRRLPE

Row | Structure (SMILES) | AC50 | outcome
15 | CCN=C1C=CC(=C(c2ccc(N(CC)CC)cc2)c2ccc(N(CC)CC)cc2)c2ccccc21 | 0.0669 µM (active) | –
16 | CCN(CC)c1ccc(C=O)cc1 | – | inactive
17 | CCCCCCCCCc1ccc(OCCO)cc1 | 2.84 µM (active) | –
18 | CCN=c1cc2oc3cc(NCC)c(C)cc3c(-c3ccccc3C(=O)OCC)c-2cc1C | 0.443 µM (active) | –
19 | CCN(CC)c1ccc2c(c1)Oc1cc(N(CC)CC)ccc1C21OC(=O)c2ccccc21 | – | inactive
20 | CCCC(=O)OCC(COC(=O)CCC)OC(=O)CCC | – | inactive
21 | CCCCCCCC/C=C\CCCCCCCC(=O)OCC(O)CO (centres undefined) | 25 µM (active) | –
22 | O=C=NCc1cccc(CN=C=O)c1 | 4.21 µM (active) | –
23 | CCCCCCCC/C=C\CCCCCCCC(=O)N(C)CC(=O)O | – | inactive
24 | O=C1c2c(O)ccc(Nc3ccc(CCO)cc3)c2C(=O)c2c([N+](=O)[O-])ccc(O)c21 | 9.9 µM (active) | –
25 | CC(C)Nc1ccc(NC(C)C)c2c1C(=O)c1ccccc1C2=O | 3.66 µM (active) | –
26 | CCCCCCCCCCCCC[N+](C)(C)Cc1ccccc1 | 25.5 µM (active) | –

These molecules were tested against rat Peripheral-type Benzodiazepine Receptor (PBR), Tspo (gene 24230) (UniProt P16257) (assay: NVS_MP_rPBR: NovaScreen (NVS) Membrane Protein Assay for rat Peripheral-type Benzodiazepine Receptor (PBR) (AID 2283335)).
Method in brief: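 Competitive displacement of specific radioligand from rat kidney membrane PBR, read by filtration and scintillation after 1 h. Compounds first tested at 25 uM in duplicate, then in concentration series; signal loss relative to DMSO.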

Chain of rat Peripheral-type Benzodiazepine Receptor (PBR), Tspo (gene 24230) (P16257 whole entry, looked up): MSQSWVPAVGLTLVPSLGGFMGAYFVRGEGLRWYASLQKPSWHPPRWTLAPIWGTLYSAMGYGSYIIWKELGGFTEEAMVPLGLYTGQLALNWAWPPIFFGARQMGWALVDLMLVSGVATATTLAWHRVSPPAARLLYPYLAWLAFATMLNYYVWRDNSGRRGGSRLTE

Row | Structure (SMILES) | AC50 | outcome
27 | CCN=C1C=CC(=C(c2ccc(N(CC)CC)cc2)c2ccc(N(CC)CC)cc2)c2ccccc21 | 0.185 µM (active) | –
28 | CCN(CC)c1ccc(C=O)cc1 | – | inactive
29 | CCN=c1cc2oc3cc(NCC)c(C)cc3c(-c3ccccc3C(=O)OCC)c-2cc1C | 5.08 µM (active) | –
30 | O=C(c1ccccc1)c1ccc(Cl)cc1 | 12.6 µM (active) | –
31 | CCCCCCCC/C=C\CCCCCCCC(=O)N(C)CC(=O)O | – | inactive
32 | CCc1cc(Cc2cc(CC)c(N)c(CC)c2)cc(CC)c1N | 6.66 µM (active) | –
33 | O=C1c2c(O)ccc(Nc3ccc(CCO)cc3)c2C(=O)c2c([N+](=O)[O-])ccc(O)c21 | 2.38 µM (active) | –
34 | CC(C)Nc1ccc(NC(C)C)c2c1C(=O)c1ccccc1C2=O | 0.666 µM (active) | –
